Test results from PubChem BioAssay (NCATS).
Several values for one entry are separate records, joined by “and”; a condition that tells them apart may be missing. Identical values can stand only once. Inconclusive results are not listed. Activity calls are given as the source filed them. The call rests on the fitted dose curve; in most records, active means well fitted curve in the direction sought with a large enough effect; inconclusive means small, poorly fitted or top-dose-only effect, or another doubt; inactive means no such curve, though single readings can be large; an effect the other way counts as inactive or inconclusive. Numbered stars: 1 amine (or outer) side, 2 acyl side, 3 side chain; on linkers, the order of the positions; unused ones are H or OH. Bridge positions count the residues as written; N and C are the ends. Square brackets hold non-standard residues; d marks the D form. Peptide text beside a SMILES is read from it. * marks the point of attachment. ξ: configuration not given here. ξhTyr(3S-OH,4S-OH,3'-OSO3H) = NC(C(=O)O)[C@H](O)[C@@H](O)c1ccc(O)c(OS(=O)(=O)O)c1; Orn(4R-OH,5R-OH) = O=C([C@H](C[C@@H](O)[C@@H](O)N[*:3])N[*:1])[*:2]; X6 = CCCCCOc1ccc(-c2cc(-c3ccc(C(=O)*)cc3)no2)cc1; X7 = C[C@H]1CN([*:1])C(C(=O)[*:2])[C@H]1O; ξGln(3R-OH) = NC(=O)C[C@@H](O)C(N)C(=O)O; ξPro(4R-OH) = O=C(O)C1C[C@@H](O)CN1; ξThr(3R) = C[C@@H](O)C(N)C(=O)O; PhAc = O=C(Cc1ccccc1)*

Columns and labels:
[1] = biological target: Cellular tumor antigen p53 (Homo sapiens) (UniProt P04637); assay: Primary qHTS for small molecule compounds that upregulate eGFP-tagged delta133p53alpha (in N-terminal) cells. (AID 2060322); conditions: NCI-H358 eGFP-delta133p53alpha fluorescence, 24 h; activation: stronger effect = higher value;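 further: series mostly up to about 56 µM; 0% = DMSO vehicle and 100% = reference activator; nearly all actives have a fitted effect of over 75% in size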
Method in brief: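 NCI-H358 cells pre-induced 24 h with 10 ng/ml doxycycline to express N-terminal eGFP-delta133p53alpha, then dosed 24 h at 37C without doxycycline; fixed, Hoechst-stained, GFP intensity by laser scanning cytometry, normalized to DMSO (0%) and 57.5 uM 5-azacytidine (100%).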

[2] = biological target: Aldehyde dehydrogenase, mitochondrial (Homo sapiens) (UniProt P05091); assay: qHTS for Inhibitors of the Aldehyde Dehydrogenase Family (ALDH2) Primary screen (AID 2061308);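 further: plate controls were vehicle for no effect and reference inhibitor for full effect; nearly all actives have a fitted effect of over 55% in size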
[3] = biological target: Retinaldehyde dehydrogenase 3 (Homo sapiens) (UniProt P47895); assay: qHTS for Inhibitors of the Aldehyde Dehydrogenase Family (ALDH1A3) Validation screen (AID 2061312); further: on the % scale 0 is the no-effect control and ±100 the full control effect; nearly all actives have a fitted effect of over 45% in size
[4] = biological target: Retinaldehyde dehydrogenase 3 (Homo sapiens) (UniProt P47895); assay: qHTS for Inhibitors of the Aldehyde Dehydrogenase Family (ALDH1A3) Primary screen (AID 2061315);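 further: plate controls were DMSO vehicle for no effect and reference inhibitor for full effect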

Sequence of Cellular tumor antigen p53 (Homo sapiens) (P04637 whole entry, looked up): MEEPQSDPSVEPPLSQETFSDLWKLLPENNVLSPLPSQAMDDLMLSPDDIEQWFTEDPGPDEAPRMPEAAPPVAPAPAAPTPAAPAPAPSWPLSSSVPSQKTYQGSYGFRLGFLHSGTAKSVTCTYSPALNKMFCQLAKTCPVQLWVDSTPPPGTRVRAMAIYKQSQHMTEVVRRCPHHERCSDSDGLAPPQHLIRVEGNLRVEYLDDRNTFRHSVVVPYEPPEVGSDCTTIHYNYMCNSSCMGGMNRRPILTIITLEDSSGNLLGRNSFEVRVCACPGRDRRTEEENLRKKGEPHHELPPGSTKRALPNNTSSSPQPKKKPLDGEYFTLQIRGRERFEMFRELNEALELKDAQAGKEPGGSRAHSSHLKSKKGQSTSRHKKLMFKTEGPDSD

C=C[C@]1(C)C[C@@H](OC(=O)CSC2C[C@H]3CC[C@@H](C2)N3C)[C@]2(C)[C@H](C)CC[C@]3(CCC(=O)[C@H]32)[C@@H](C)[C@@H]1O (stereo partly drawn)
inactive: activation [1] 0.477% | Potency [2] | Potency [3] | Potency [4]

COc1ccc2cc(-c3cc(-c4cc(Cl)cc(Cl)c4)nn3C(C)c3ccc(C(=O)NCCC(=O)O)cc3)ccc2c1 (stereo not drawn)
inactive: activation [1] 29.1% | Potency [2] | Potency [3] | Potency [4]

C[C@@H](NC(=O)c1cc(C(=O)N[C@@H](Cc2ccccc2)[C@H](O)CNC2CC2)cc(N(C)S(C)(=O)=O)c1)c1ccccc1
inactive: activation [1] -12.4% | Potency [2] | Potency [3] | Potency [4]

O=C(O)c1cccc(S(=O)(=O)N2CCc3ccccc3C2)c1
inactive: activation [1] -7.64% | Potency [2] | Potency [3] | Potency [4]

CNC(=O)c1ccc2c(c1)CCO[C@H]2CCN1CCN(c2ccc(C(N)=O)cc2)CC1
inactive: activation [1] 8.11% | Potency [2] | Potency [3] | Potency [4]

Cc1cccc(C)c1OCc1cc(C(=O)N2CCC(c3ccncc3)CC2)no1
inactive: activation [1] 0.955% | Potency [2] | Potency [3] | Potency [4]

O=C(NCc1ccc(OC(F)(F)F)cc1)C1c2ccccc2C(=O)N1C1CCOCC1 (stereo not drawn)
inactive: activation [1] -5.73% | Potency [2] | Potency [3] | Potency [4]

O=C(c1ccccn1)c1cnn2c(-c3ccncc3)ccnc12
inactive: activation [1] -7.16% | Potency [2] | Potency [3] | Potency [4]

C=CC(=O)N1CCN(C(=O)c2cc(-c3cc(Cl)ccc3Cl)c(Cl)cc2OC)CC1
inactive: activation [1] -7.64% | Potency [2] | Potency [3] | Potency [4]

O=C(/C=C/c1c(C(=O)O)[nH]c2cc(Cl)cc(Cl)c12)Nc1ccccc1
inactive: activation [1] -11.9% | Potency [2] | Potency [3] | Potency [4]

CN(CCc1ccc(Nc2ncc(-c3cccnc3)s2)cc1)Cc1ccccc1
inactive: activation [1] -8.59% | Potency [2] | Potency [3] | Potency [4]

CC[C@H]1OC(=O)[C@H](C)[C@@H](O[C@H]2C[C@@](C)(OC)[C@@H](O)[C@H](C)O2)C(C)[C@@H](O[C@@H]2O[C@H](C)C[C@H](N(C)C)[C@H]2O)[C@](C)(O)C[C@@H](C)CN(C)[C@H](C)[C@@H](O)[C@]1(C)O (stereo partly drawn)
inactive: activation [1] -5.73% | Potency [2] | Potency [3] | Potency [4]

O=C(CSc1nc2c(c(=O)n1-c1ccccc1)SCC2)Nc1ccc(-c2ccccc2)cn1
inactive: activation [1] 11.5% | Potency [2] | Potency [3] | Potency [4]

C[C@@H](NC(=O)[C@H](O)c1cc(F)cc(F)c1)C(=O)N[C@@H]1C(=O)N(C)c2ccccc2-c2ccccc21
inactive: activation [1] -6.21% | Potency [2] | Potency [3] | Potency [4]

NC(=O)c1ccc(F)c2c1C[C@@H](N(C1CCC1)C1CCC1)CO2
inactive: activation [1] -11.5% | Potency [2] | Potency [3] | Potency [4]

Cc1nc(Nc2ccc(F)cc2)nc(N2CCc3ccccc3C2C)c1C (stereo not drawn)
inactive: activation [1] 11.9% | Potency [2] | Potency [3] | Potency [4]

CCn1c(=O)n([C@H]2CCCN(c3nccc(-c4cc5ccccc5o4)n3)C2)c2ccccc21
inactive: activation [1] -7.16% | Potency [2] | Potency [3] | Potency [4]

CN[C@@H]1[C@@H](O)[C@@H](O[C@@H]2[C@@H](O)[C@H](O[C@H]3O[C@@H]([C@@H](C)NC)CC[C@H]3N)[C@@H](N)C[C@H]2N)OC[C@]1(C)O
inactive: activation [1] -8.59% | Potency [2] | Potency [3] | Potency [4]

CNC(C)C(=O)NC(C(=O)N1CCCC1C(=O)Nc1snnc1-c1ccccc1)C1CCCCC1 (stereo not drawn)
inactive: activation [1] 11% | Potency [2] | Potency [3] | Potency [4]

CCOC(CN1CCN(CC(C)C(=O)c2ccccc2)CC1)c1ccccc1 (stereo not drawn)
inactive: activation [1] -4.18% and 4.3% | Potency [2] | Potency [3] | Potency [4]

CCOC(=O)CNC(=O)[C@@H]1CCCN1C(=O)Cc1ccccc1 (PhAc-Pro-Gly-OEt)
inactive: activation [1] 13.8% | Potency [2] | Potency [3] | Potency [4]

CCOc1cc(CC(=O)NC(CC(C)C)c2ccccc2N2CCCCC2)ccc1C(=O)O (stereo not drawn)
inactive: activation [1] -4.3% | Potency [2] | Potency [3] | Potency [4]

CC1(C)C(=O)C(C)(C)c2cc(C(=O)Nc3ccc(C(=O)O)cc3)ccc21
inactive: activation [1] -2.39% | Potency [2] | Potency [3] | Potency [4]

CCCCCOc1ccc(-c2cc(-c3ccc(C(=O)N[C@H]4C[C@@H](O)[C@@H](O)NC(=O)C5[C@@H](O)[C@@H](C)CN5C(=O)C([C@H](O)CC(N)=O)NC(=O)C([C@H](O)[C@@H](O)c5ccc(O)c(OS(=O)(=O)O)c5)NC(=O)C5C[C@@H](O)CN5C(=O)C([C@@H](C)O)NC4=O)cc3)no2)cc1 (stereo partly drawn) (X6-[Orn(4R-OH,5R-OH)][ξThr(3R)][ξPro(4R-OH)][ξhTyr(3S-OH,4S-OH,3'-OSO3H)][ξGln(3R-OH)][X7]; lactam 1-C)
inactive: activation [1] -0.955% | Potency [2] | Potency [3] | Potency [4]

CNC(=O)[C@@H](c1ccccc1)N1CCc2cc(OC)c(OC)cc2[C@@H]1CCc1ccc(C(F)(F)F)cc1
inactive: activation [1] -3.34% | Potency [2] | Potency [3] | Potency [4]

CCOc1ccc(NC(=S)N2CCC(C(O)(c3ccccc3)c3ccccc3)CC2)cc1
inactive: activation [1] -0.955% | Potency [2] | Potency [3] | Potency [4]

COc1ccccc1Oc1c(NS(=O)(=O)c2ccc(C)cn2)nc(-c2ccncc2)nc1OC
inactive: activation [1] 20% | Potency [2] | Potency [3] | Potency [4]

CCC[C@@]1(CCc2ccccc2)CC(O)=C([C@H](CC)c2cccc(NS(=O)(=O)c3ccc(C(F)(F)F)cn3)c2)C(=O)O1
inactive: activation [1] -3.82% | Potency [2] | Potency [3] | Potency [4]

COc1ccc([C@H](Cc2ccncc2)c2ccccc2)cc1OC1CCCC1
inactive: activation [1] -2.86% | Potency [2] | Potency [3] | Potency [4]

COc1cc2ncnc(Oc3ccc(CC(=O)Nc4cnn(C(C)C)c4)cc3)c2cc1OC
inactive: activation [1] 4.77% | Potency [2] | Potency [3] | Potency [4]

CC(C)NC(=O)c1ccc(C#Cc2ccncc2)cn1
inactive: activation [1] 14.8% | Potency [2] | Potency [3] | Potency [4]

CCc1c(CC(N)=O)c2cc(OCCCP(=O)(O)O)ccc2n1Cc1ccccc1
inactive: activation [1] 2.86% | Potency [2] | Potency [3] | Potency [4]
